AMA1 RON2 block – inhibitors of Plasmodium falciparum AMA1-RON2 interaction | AlphaScreen AMA1-biotinylated RON2 peptide binding | Potency, µM (series often up to 58.2 µM), hits mostly inhibitors | 0.2% of 360,000 active | AID 720542; further: nearly all actives have a fitted effect of over 45% in size
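AMA1 (3D7) with his tag at 25 nM final met compounds first, then biotinylated RON2 peptide at 25 nM; detection used donor plus acceptor beads, 10 µg/mL apiece, read by AlphaScreen after 30 min at room temperature.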
Pf growth 96h – P. falciparum growth inhibition at 96 hours; 6.9% of 320,000 active; AID 504834; P. falciparum luciferase reporter growth, 96 h; Potency, µM (highest dose often 28.7 µM), hits mostly inhibitors
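96 h incubation, 37 C, 5% CO2, of luciferase-reporter P. falciparum-infected RBCs (2% hematocrit, 0.05% parasitemia final) with test compounds; endpoint luminescence.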
SARS PLpro yeast – SARS-CoV PLP inhibition in yeast. S. cerevisiae expressing SARS-CoV PLpro, growth rescue. Potency, µM (titrated, usually from 32.9 µM), most hits filed as activators. 0.19% of 330,000 active. AID 485353; calls by dose curve; further: nearly all actives have a fitted effect of over 55% in size
Cycloheximide cs – counter-screen hit for Shiga toxin inhibitors, cycloheximide. max response, %. cell reporter, cycloheximide protein synthesis inhibition counterscreen. 12% of 300,000 active; in the data active means max response mostly above about 13%, no sharp cut-off; inactive means mostly below about 14%; further: read at 38.3 µM for the half of the compounds with a filed dose
Pf growth 48h – inhibits P. falciparum growth in the first generation, 48 h; Potency, µM (top dose mostly 28.7 µM), most hits filed as inhibitors; AID 504832; 5.9% of 310,000 active; P. falciparum luciferase growth in erythrocytes, 48 h
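Growth was read as firefly luciferase luminescence after a 48 h, 37 C, 5% CO2 exposure of compounds to reporter-bearing P. falciparum cultures (0.1% parasitemia, 2% hematocrit final) in Albumax-supplemented RPMI 1640.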
Shiga inhibitor – blocks Shiga toxin action in Vero cells | Vero cells, Shiga toxin protein synthesis inhibition reporter | inhibition, % at 38.7 µM | 9.2% of 290,000 active; in the data active means inhibition mostly above about 28%, no sharp cut-off; inactive means mostly below about 43%
A number is an active result; - = inactive; ? = inconclusive; . = no result shown; + = active, no number; [ ] = another dose, or the depositor's remark. Compounds with a hit are over-represented: about 19% of the library has one in this group of screens. Unless noted, the call rests on the fitted dose curve; in most records, active means well fitted curve in the direction sought with a large enough effect; inconclusive means small, poorly fitted or top-dose-only effect, or another doubt; inactive means no such curve, though single readings can be large; an effect the other way counts as inactive or inconclusive.

SMILES	AMA1 RON2 block	Pf growth 96h	SARS PLpro yeast	Cycloheximide cs	Pf growth 48h	Shiga inhibitor
CC(C)CN1CCC(=O)N(C(CSc2ccc(Br)cc2)Cc2ccccc2)CC1 (stereo not drawn)	.	.	.	-	.	-
COc1ccc(C2=Cc3ccccc3C(CC(=O)C3CC3)N2c2ccc(C#CCCO)cc2)cc1 (stereo not drawn)	-	.	.	.	.	.
COc1c(C)cc(C(=O)C2CCCN(C(=O)c3cc4nc(C)cc(C)n4n3)C2)cc1C (stereo not drawn)	-	?	-	-	?	24.9
Cc1cc(C(=O)OCC(=O)c2c(N)n(C)c(=O)n(C)c2=O)c(C)n1-c1ccccc1	-	.	-	-	?	-
Cc1ccc(-c2nc3ccccn3c2C=O)cc1	-	?	-	31.7	-	65.7
Cc1cc(-c2nnc(SCC(=O)Nc3ccc(Br)cc3F)n2N)n[nH]1	-	?	-	-	-	-
CCN1CCN(S(=O)(=O)c2ccc(Cl)c(C(=O)N(C)C(c3ccccc3)c3ccccc3)c2)CC1	-	13µM	-	.	9.3µM	.
CCOP(=O)(c1ccc(N(C)C)cc1)C(O)c1ccc(C)cc1 (stereo not drawn)	-	-	-	-	-	-
CCN1CCN(C(=O)CN(c2ccc(F)cc2)S(=O)(=O)c2ccc(OC)c(OC)c2)CC1	-	6.6µM	-	-	-	-
COc1cc(/C=N/NC(=O)C2CCN(CC(O)COCc3ccccc3)CC2)ccc1O (stereo not drawn)	-	-	-	-	?	-
COc1ccc2cc(C(N)=O)/c(=N\NC(=O)c3ccccc3)oc2c1	-	-	-	44	-	68
COc1cccc(-c2csc(N3CCN(C(=O)Nc4ccc(Cl)cc4)CC3)n2)c1	-	-	-	28	?	45
Cn1cc(S(=O)(=O)c2ccccc2)c(=O)c2cc(Cl)ccc21	-	-	-	-	-	-
CCC1OC(=O)C(C)C(OC2C[C@@](C)(OC)C(O)C(C)O2)C(C)C(O[C@@H]2OC(C)CC(N(C)C)C2O)[C@](C)(O)CC(C)C(=NOCOCCOC)C(C)C(O)[C@]1(C)O (stereo partly drawn)	-	7.4µM	.	.	?	.
Cc1ccc(-n2c(SCC(=O)NC3CCS(=O)(=O)C3)nc3ccccc3c2=O)cc1 (stereo not drawn)	-	-	-	-	-	-
Cc1ccc(C(=O)N/C(=C/c2ccccc2)C(=O)NCC2CCCO2)cc1 (stereo not drawn)	-	?	-	-	-	-
C=CCn1c(C)cc(C(=O)COC(=O)/C=C/c2c(C)nn(C3CCS(=O)(=O)C3)c2Cl)c1C (stereo not drawn)	-	?	-	.	?	.
COc1ccc(Oc2c(C=O)c3ccccc3n2C)cc1	-	-	-	-	-	-
Cc1cc(C(=O)N/N=C/c2cn[nH]c2-c2ccccc2)cs1	-	?	-	-	-	-
COC(=O)CS(=O)(=O)c1ccsc1C(=O)Nc1ccc(F)cc1	-	-	-	-	-	-
COc1ccc(S(=O)(=O)N2CCc3ccccc32)cc1OC	-	-	-	-	-	-
O=S1(=O)CC(N2CCN(CCO)CC2)CN1Cc1cn(Cc2ccc(F)cc2)nn1 (stereo not drawn)	-	.	.	.	.	.
C=CCn1c(O)c(C(C)=NC2CCN(Cc3ccccc3)CC2)c(=O)[nH]c1=O	-	-	-	-	-	-
CS(=O)c1ccccc1COC(=O)Nc1ccc(Cl)cc1 (stereo not drawn)	-	?	-	16	-	-
COc1ccc(NC(=O)c2cc3c([nH]c4ccccc43)c(C)n2)cc1	-	9.28µM	-	-	?	-
SMILES	AMA1 RON2 block	Pf growth 96h	SARS PLpro yeast	Cycloheximide cs	Pf growth 48h	Shiga inhibitor
O=C(COc1ccc2ccc(=O)oc2c1)Nc1cccc(S(=O)(=O)N2CCCCC2)c1	-	4.65µM	-	.	11.7µM	.
COc1cc2c3c(c1OC)C(=O)CC3CCCC2 (stereo not drawn)	-	.	.	.	.	.
CCOC(=O)c1cc(NC(=O)c2cnccn2)cc(C(=O)OCC)c1	-	-	-	-	-	-
CCCOc1ccc2c(c1)C(=NN=C(N)N)c1cc(OCCC)ccc1-2	-	-	-	-	0.657µM	-
CSc1ncc(S(=O)(=O)c2ccccc2)c(=O)[nH]1	-	-	-	-	-	-
OCCOCCNc1ncnc2c1cnn2-c1ccc(Cl)cc1	-	.	-	-	3.3µM	-
CCOC(=O)c1cc(-c2ccc(C#N)cc2)nc2c1c(C)nn2CCC#N	-	.	-	-	?	-
O=C1NC(=O)N(Cc2ccccc2)C(=O)/C1=C\C=C\c1ccco1	-	?	-	29.7	-	-
CCc1nc2c(OCc3ccccc3C)cccn2c1N(C)C(=O)C1CC1	-	.	.	.	.	.
COCCNC(=O)C(OC(=O)CC1Sc2ccccc2NC1=O)c1ccccc1 (stereo not drawn)	-	?	-	-	?	-
O=C(NCCCn1ccnc1)c1ccc(Cl)cc1	-	-	-	-	-	-
CCNC(=O)C1CCCN(C(=O)c2cccc(OC(F)(F)F)c2)CC1 (stereo not drawn)	-	.	.	.	.	.
CC1(C)Cc2c(C#N)c(N3CCN(C(=O)c4ccco4)CC3)nc(-c3ccco3)c2CS1	?	?	-	-	4.7µM	-
COc1ccccc1C/C(N)=N/OC(=O)c1ccc2c(c1)OCO2	-	-	-	44.3	?	104.5
COCCN1Cc2cc3cc(C)ccc3nc2SC1=Nc1ccc(OC)cc1	?	-	-	15	?	64
COc1ccccc1Nc1nc(-c2c(C)[nH]c3ccccc23)cs1	-	2.3µM	-	-	5.2µM	-
CC(=O)Nc1ccc2nc(C3CC3)n(Cc3ccc(Cl)cc3)c(=O)c2c1	-	-	-	23	-	49
Cc1ccc2nc(COc3ccc(Cl)cc3)cc(=O)n2c1	-	-	-	41.3	-	98.5
CC(C)(C)OC(=O)N1CCC[C@H]1C(=O)N/N=C/c1ccc2nccnc2c1	-	-	-	-	?	-
CC(C)OC(=O)CSc1nc(Cc2cccs2)nc2ccccc12	-	-	-	-	?	-
CC(C)(C)c1ccc(/C=N/NC(=S)Nc2cccnc2)cc1	.	?	-	16	?	-
COc1ccc(N2CCN(Cc3cc(=O)oc4cc(C)c(Cl)c(C)c34)CC2)cc1	-	-	-	-	4.1µM	-
CC(=O)Nc1cc(-c2ccc(Cl)cc2)nn1-c1ccccc1	-	9.3µM	-	-	-	-
O=S(=O)(c1cccc(-c2cn3ccccc3n2)c1)N1CCCCC1	-	?	-	-	-	-
C=C1C(=O)O[C@@H]2[C@H]1[C@@H](OC(=O)/C(C)=C/C)C/C(C)=C\C(=O)/C=C(\C)[C@@H]2O	-	?	-	28.5	?	50.6
CN1CCc2ccc(NC(=O)c3ccc(C(F)(F)F)cc3)cc2C1	-	-	-	13.7	?	25.1
